As a reminder, the residual activity is the signal under treatment as a percentage of the control signal.

This is an account of results in ChEMBL document CHEMBL2218924, “A broad activity screen in support of a chemogenomic map for kinase signalling research and drug discovery” (Biochem J, 2013).

Assay [1] concerns the target T1, Ephrin type-A receptor 3 (Homo sapiens) (UniProt P29320).
T1 sequence (whole entry): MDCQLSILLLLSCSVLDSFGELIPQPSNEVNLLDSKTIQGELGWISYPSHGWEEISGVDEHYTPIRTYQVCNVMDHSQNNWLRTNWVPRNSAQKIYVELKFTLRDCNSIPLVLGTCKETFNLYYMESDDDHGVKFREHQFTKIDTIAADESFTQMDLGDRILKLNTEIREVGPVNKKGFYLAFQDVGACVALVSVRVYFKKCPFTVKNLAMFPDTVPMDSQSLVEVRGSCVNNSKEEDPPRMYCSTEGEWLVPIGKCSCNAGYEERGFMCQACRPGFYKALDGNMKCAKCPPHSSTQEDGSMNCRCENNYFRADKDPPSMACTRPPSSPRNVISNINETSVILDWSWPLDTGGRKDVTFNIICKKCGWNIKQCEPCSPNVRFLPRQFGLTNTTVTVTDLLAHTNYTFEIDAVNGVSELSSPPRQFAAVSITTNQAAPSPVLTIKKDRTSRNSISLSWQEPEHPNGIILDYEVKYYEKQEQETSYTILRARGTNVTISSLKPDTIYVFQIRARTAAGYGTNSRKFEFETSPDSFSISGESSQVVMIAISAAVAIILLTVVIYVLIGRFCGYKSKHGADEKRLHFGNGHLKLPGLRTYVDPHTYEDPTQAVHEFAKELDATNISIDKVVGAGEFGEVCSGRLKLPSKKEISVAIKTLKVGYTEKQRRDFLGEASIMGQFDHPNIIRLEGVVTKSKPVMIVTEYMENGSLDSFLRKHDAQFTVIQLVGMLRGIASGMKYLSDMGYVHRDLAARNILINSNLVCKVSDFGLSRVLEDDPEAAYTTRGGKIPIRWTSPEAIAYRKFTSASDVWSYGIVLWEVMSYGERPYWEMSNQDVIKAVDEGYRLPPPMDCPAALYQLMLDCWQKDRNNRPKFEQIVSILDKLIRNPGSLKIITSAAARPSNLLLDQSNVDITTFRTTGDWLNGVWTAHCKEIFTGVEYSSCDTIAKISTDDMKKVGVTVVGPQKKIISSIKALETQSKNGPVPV
The settings on record: at 10 µM.

In assay [2] the target is Ephrin type-A receptor 4 (Homo sapiens) (UniProt P54764). The settings on record: at 1 µM.
Chain of Ephrin type-A receptor 4 (Homo sapiens) (P54764 whole entry): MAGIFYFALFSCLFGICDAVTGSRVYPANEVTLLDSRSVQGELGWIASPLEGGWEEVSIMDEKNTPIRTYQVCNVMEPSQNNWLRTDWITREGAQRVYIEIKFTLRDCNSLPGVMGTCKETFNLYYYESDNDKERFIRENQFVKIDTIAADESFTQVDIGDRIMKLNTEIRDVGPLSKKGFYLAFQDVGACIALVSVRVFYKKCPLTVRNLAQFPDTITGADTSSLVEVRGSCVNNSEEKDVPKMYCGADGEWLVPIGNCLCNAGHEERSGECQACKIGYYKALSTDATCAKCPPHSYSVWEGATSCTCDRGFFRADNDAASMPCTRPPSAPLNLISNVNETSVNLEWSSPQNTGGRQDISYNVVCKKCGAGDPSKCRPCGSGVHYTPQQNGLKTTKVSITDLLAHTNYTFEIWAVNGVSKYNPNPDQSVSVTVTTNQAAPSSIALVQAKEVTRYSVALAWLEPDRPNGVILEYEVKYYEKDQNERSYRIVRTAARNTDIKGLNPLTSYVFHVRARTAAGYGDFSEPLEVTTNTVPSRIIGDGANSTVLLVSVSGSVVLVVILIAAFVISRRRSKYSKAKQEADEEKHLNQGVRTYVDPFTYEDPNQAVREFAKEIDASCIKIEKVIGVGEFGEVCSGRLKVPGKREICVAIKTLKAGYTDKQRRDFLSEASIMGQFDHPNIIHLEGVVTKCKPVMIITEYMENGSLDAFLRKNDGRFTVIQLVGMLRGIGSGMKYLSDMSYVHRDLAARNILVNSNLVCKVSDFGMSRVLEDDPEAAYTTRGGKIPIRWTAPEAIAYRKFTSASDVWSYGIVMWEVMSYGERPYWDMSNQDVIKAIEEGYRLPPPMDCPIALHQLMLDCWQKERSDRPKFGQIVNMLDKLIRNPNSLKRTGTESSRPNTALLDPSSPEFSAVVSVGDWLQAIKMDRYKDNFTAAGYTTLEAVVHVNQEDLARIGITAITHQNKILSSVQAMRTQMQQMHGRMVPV
The target is the same in assay [3]. The conditions noted are these: at 10 µM.
Assay [4] deals with Ephrin type-A receptor 5 (Homo sapiens) (UniProt P54756). The settings on record: at 1 µM.
Chain of Ephrin type-A receptor 5 (Homo sapiens) (P54756 whole entry): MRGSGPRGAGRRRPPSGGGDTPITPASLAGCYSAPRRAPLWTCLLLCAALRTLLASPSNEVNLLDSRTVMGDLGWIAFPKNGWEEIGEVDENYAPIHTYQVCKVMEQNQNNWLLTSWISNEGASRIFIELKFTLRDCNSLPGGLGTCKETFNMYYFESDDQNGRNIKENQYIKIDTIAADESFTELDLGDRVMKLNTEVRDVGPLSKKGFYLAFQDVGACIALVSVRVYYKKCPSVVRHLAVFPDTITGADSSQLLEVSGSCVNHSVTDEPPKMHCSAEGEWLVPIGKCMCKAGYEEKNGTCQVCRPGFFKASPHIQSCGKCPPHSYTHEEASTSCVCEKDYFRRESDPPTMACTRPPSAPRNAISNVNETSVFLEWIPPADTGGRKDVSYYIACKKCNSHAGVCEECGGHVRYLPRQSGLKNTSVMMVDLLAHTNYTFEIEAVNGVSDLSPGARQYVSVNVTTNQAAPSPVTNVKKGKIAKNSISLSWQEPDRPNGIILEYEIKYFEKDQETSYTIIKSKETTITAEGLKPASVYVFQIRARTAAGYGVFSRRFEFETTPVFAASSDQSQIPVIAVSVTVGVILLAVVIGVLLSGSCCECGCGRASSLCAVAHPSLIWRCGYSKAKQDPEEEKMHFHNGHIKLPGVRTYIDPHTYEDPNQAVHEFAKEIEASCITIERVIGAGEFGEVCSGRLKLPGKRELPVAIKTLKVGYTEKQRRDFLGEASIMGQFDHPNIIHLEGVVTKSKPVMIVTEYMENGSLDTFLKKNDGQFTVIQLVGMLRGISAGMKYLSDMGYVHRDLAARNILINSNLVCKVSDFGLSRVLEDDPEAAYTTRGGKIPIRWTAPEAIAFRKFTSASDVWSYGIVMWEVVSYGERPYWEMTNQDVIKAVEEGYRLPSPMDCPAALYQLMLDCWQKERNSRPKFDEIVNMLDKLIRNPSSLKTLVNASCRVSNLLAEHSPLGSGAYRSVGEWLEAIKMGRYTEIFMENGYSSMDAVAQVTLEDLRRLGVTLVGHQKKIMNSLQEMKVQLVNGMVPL
For assay [5] the target is unchanged. The conditions noted are these: at 10 µM.
The target of assay [6] is Ephrin type-A receptor 7 (Homo sapiens) (UniProt Q15375). The conditions noted are these: at 1 µM.
Chain of Ephrin type-A receptor 7 (Homo sapiens) (Q15375 28-998 limits assumed): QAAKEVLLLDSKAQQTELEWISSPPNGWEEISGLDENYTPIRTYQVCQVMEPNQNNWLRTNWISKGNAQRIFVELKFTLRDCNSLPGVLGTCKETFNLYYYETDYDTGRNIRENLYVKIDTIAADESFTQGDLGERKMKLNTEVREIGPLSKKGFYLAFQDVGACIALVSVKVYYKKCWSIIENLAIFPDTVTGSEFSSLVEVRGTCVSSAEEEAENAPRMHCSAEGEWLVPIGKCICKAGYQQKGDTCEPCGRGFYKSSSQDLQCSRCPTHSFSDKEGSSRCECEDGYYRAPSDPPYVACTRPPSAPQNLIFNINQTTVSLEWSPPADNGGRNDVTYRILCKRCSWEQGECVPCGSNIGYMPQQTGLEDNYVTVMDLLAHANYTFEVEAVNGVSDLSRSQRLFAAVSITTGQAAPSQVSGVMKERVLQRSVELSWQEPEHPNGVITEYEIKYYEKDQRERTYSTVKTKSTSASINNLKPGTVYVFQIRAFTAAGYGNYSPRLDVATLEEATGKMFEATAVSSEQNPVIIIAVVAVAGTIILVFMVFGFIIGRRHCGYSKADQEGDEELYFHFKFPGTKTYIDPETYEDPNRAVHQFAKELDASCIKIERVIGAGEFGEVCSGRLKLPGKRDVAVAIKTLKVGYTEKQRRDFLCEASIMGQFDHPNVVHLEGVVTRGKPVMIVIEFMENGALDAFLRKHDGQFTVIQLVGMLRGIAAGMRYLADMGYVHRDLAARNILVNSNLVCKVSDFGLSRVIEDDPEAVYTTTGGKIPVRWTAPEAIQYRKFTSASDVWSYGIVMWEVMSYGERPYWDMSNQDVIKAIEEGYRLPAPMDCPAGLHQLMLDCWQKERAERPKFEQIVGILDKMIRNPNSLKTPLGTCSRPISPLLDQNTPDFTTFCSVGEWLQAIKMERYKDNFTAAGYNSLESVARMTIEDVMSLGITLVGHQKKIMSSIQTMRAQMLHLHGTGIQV
For assay [7] the target is unchanged. The conditions noted are these: at 10 µM.
For assay [8], the target named is T2, Ephrin type-A receptor 8 (Homo sapiens) (UniProt P29322).
T2 sequence (whole entry): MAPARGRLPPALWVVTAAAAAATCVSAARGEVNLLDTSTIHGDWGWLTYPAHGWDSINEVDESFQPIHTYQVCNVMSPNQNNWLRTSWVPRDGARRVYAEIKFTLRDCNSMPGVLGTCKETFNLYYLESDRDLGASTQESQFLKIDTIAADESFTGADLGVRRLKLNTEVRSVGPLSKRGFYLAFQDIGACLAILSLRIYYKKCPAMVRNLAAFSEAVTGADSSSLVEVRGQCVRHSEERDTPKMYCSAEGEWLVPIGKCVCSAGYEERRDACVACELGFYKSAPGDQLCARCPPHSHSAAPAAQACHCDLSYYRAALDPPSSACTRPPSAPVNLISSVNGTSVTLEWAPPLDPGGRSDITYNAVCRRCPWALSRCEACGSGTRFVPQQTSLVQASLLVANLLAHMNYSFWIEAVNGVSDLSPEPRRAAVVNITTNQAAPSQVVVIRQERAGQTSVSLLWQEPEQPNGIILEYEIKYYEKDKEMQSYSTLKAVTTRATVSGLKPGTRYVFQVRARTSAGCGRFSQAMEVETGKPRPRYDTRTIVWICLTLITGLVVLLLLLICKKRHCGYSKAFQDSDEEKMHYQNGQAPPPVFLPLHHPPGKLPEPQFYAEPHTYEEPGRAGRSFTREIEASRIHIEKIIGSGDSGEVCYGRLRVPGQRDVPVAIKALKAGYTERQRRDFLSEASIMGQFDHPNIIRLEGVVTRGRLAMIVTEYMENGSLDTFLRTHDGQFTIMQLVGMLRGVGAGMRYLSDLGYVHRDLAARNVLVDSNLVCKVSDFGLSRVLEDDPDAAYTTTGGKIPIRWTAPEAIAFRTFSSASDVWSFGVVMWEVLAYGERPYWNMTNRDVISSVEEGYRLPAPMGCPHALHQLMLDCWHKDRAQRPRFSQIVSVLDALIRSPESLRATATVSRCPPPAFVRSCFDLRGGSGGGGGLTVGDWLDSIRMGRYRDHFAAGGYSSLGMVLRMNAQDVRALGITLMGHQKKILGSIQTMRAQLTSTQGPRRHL
The settings on record: at 1 µM.

Assay [9] concerns the target T2, Ephrin type-A receptor 8 (Homo sapiens). The conditions noted are these: at 10 µM.
Assay [10] deals with T3, Ephrin type-B receptor 1 (Homo sapiens) (UniProt P54762).
T3 sequence (whole entry): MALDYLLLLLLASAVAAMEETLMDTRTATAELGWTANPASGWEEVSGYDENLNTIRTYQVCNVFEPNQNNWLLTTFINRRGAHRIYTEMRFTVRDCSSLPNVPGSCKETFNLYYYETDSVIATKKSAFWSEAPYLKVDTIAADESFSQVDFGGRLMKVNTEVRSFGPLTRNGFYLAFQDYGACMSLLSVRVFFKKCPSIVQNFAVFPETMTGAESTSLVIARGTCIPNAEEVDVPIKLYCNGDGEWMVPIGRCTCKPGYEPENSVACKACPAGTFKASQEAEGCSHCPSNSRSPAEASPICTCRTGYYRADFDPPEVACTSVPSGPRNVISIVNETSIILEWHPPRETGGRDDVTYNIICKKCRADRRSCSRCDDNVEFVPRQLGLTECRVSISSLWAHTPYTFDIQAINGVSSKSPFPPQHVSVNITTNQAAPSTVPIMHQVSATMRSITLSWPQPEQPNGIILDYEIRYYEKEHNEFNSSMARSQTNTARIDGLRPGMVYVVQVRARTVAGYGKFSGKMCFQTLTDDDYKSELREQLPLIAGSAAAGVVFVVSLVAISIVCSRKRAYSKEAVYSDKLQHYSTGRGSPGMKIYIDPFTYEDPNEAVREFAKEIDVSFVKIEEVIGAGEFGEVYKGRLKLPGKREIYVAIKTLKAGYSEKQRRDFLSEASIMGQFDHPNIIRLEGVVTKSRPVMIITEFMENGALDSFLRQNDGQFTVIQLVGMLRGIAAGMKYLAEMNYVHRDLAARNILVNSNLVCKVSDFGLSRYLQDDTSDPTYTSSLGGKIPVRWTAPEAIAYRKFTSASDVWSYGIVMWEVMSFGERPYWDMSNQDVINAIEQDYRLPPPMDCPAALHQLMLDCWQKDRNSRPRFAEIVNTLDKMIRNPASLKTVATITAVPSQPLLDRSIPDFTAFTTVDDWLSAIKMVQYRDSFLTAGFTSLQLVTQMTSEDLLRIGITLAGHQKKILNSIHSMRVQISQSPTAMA
The settings on record: at 1 µM.

On to `COC(=O)[C@@]1(O)C[C@H]2O[C@]1(C)n1c3ccccc3c3c4c(c5c6ccccc6n2c5c31)C(=O)NC4`, for which the residual activity in assay [1] was 5%; in assay [2] it was 83%; in assay [3], 43%; in [4], 66%; in assay [5], 13%; in assay [6], 32%. In addition, the residual activity is 4% in assay [7], 78% in [8], 40% in assay [9] and 39% in assay [10].
